Compound activity from PubChem.
DAX1 inh-1: DAX1 (NR0B1) inhibitors on StAR promoter, primary screen, cell-based, luminescence, SF-1 (NR5A1), full-length DAX-1; hit rate 1.1% among 370,000; HEK293T StAR-luciferase reporter, SF-1/DAX-1 repression relief; inhibition, % at 6.8 µM; AID 652010, 2013;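 active = inhibition above the mean over all tested compounds plus 3 SD, cut at about 3.6% in these data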;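 note: 0% = DAX-1 cells with DMSO and 100% = cells lacking DAX-1 with DMSO; higher inhibition means more luminescence from relief of DAX-1 repression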
ssDAF-12 act: S. stercoralis DAF-12 nuclear receptor activators, primary screen, cell-based, luminescence, HEK293, GRIP1 co-expression, lit1-tk-luc. activation, % at 6.8 µM. AID 652126, 2013. hit rate 1% among 370,000. HEK293 ssDAF-12/GRIP1 lit1-tk-luc reporter; % of 3 µM dafachronic acid response;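 active = activation above the mean over all tested compounds plus 3 SD, cut at about 0.9% in these data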;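 note: 0% = DMSO-only wells and 100% = 3 µM delta7-dafachronic acid wells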
DAX1 inh-2: DAX1 (NR0B1) inhibitors, primary screen, cell-based, HEK293, Gal4-DAX1, luciferase luminescence | HEK293 Gal4-DAX1 luciferase reporter | inhibition, % at 6.75 µM | Nuclear receptor subfamily 0 group B member 1 (Homo sapiens), P51843 | hit rate 0.99% among 340,000;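 active = inhibition above the mean over all tested compounds plus 3 SD, cut at about 4.2% in these data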;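 note: 0% = DAX1-transfected cells with DMSO and 100% = empty-vector control cells with DMSO; inhibition shows as a rise in luminescence from relieved DAX1 repression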
Target sequence (P51843 207-470 limits assumed): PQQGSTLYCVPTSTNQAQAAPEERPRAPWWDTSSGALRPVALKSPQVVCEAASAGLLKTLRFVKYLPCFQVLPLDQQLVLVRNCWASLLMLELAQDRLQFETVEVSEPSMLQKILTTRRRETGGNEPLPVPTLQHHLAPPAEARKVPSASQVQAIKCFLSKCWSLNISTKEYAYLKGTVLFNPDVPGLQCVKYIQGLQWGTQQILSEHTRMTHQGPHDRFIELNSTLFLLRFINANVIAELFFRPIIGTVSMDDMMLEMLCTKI
NR1D1 modulator: modulators of Rev-erb alpha DNA binding, primary screen, biochemical, FITC-DNA, fluorescence polarization, uHTS; Rev-erbα–FITC-DNA binding, 90 min; AID 1259318, 2017; hit rate 0.79% among 370,000; Nuclear receptor subfamily 1 group D member 1 (Homo sapiens), P20393; activity, % at 10 µM;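 active = activity above about 14%, limit read from the data; passing the limit was not always enough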;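 note: 0% = DMSO wells with 35 nM protein and 100% = DMSO wells with 750 nM protein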
hcDAF12 agonist: H. contortus DAF-12 nuclear receptor activators, primary screen, cell-based, luminescence, HEK293, lit1-tk-luc reporter; HEK293 hcDAF-12 lit1-tk-luc reporter; 0% DMSO, 100% Δ7-dafachronic acid; activation, % at 6.8 µM; hit rate 1.4% among 370,000;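 active = activation above the mean of all tested compounds plus 3 SD, cut at about 5.5% in these data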;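 note: 100% = response to 3 µM Δ7-dafachronic acid high control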
hgDAF-12 ag: H. glycines DAF-12 receptor agonists, primary screen, cell-based, luminescence, HEK293, GAL4 fusion, UAS-luciferase; AID 687014, 2013; activation, % at 6.8 µM; HEK293 GAL4-hgDAF12 UAS-luciferase reporter, agonist luminescence; normalized to butyrate control; Nuclear hormone receptor DAF-12 (Heterodera glycines), GAL4 fusion; hit rate 1.8% among 370,000;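 active = activation above a cutoff set at the mean of all screened compounds plus 3 SD, cut at about 10% in these data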;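 note: 0% = DMSO wells and 100% = sodium butyrate wells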
Rev-erbA confirm: modulators of Rev-erb alpha DNA binding, confirmation, biochemical, FITC-DNA, fluorescence polarization, single point | shares compounds with NR1D1 modulator | 90 min | activation, % at 25 µM | hit rate 61% among 3,000;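 active = activation at or above a set limit, or at least 3 SD above the negative control mean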;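 note: 0% = 35 nM protein with DMSO and 100% = 750 nM protein high control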
RORg DNA counter: modulation of RORgamma DNA binding, dose response, counter-screen for Rev-erb alpha modulator project, biochemical, fluorescence polarization, FITC-DNA. shares compounds with NR1D1 modulator. hit rate 8% among 910. purified RORgamma protein-FITC-DNA binding. AID 1259320, 2017. IC50, µM;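 active = Compounds whose fitted half-maximal concentration for disrupting protein-DNA binding is below 10 micromolar; the record names Rev-erb in its text, so the target is in doubt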
* = called active by the depositor; i = inactive; . = no result shown. Sampled rows, rich in hits. Any-hit rate of the full collection: about 4.8%.

SMILES | DAX1 inh-1 | ssDAF-12 act | DAX1 inh-2 | NR1D1 modulator | hcDAF12 agonist | hgDAF-12 ag | Rev-erbA confirm | others
Cc1c(C(=O)Nc2ccc(Oc3ccccc3)cc2)sc2nc3n(c(=O)c12)CCC3 | -1.5 | -2.0 | -2.8 | 4.2 | -3.1 | -2.6 | .
CCOC(=O)c1sc(NC(=S)NC(=O)C2CCCC2)cc1C | 0.0 | -1.8 | -0.8 | 69.7* | -0.3 | -1.9 | 40.3* | RORg DNA counter=>40
O=C(CSc1nnc(-c2ccccc2)n1-c1ccc(Cl)cc1)Nc1ccc(OCc2ccccc2)cc1 | -0.2 | -1.2 | . | 5.3 | 1.4 | -0.8 | .
O=C(Nc1nnc(-c2ccccc2Cl)s1)c1ccccc1F | 0.6 | -1.1 | 1.5 | 26.9* | 1.0 | 1.4 | 3.4
CC(C)(C)NC(=O)CON=C1c2ccccc2-c2ccccc21 | 0.1 | -1.9 | -1.8 | 9.7 | -4.9 | 0.2 | .
Cc1cc(=O)n2c(sc3ccccc32)c1C#N | -0.3 | -1.4 | -0.2 | 38.8* | -1.3 | 4.7 | 20.7*
COc1ccc(NC(=O)COc2nc3ccccc3nc2N2CCOCC2)c(OC)c1 | 0.9 | -0.9 | 0.5 | 23.9* | -2.0 | 3.1 | 10.4
O=C(Nc1ccccc1-c1nnn(CC(=O)N2CCOCC2)n1)c1ccccc1F | 0.1 | -1.4 | 0.9 | -2.1 | -1.7 | 0.4 | .
COc1ccc(Cc2c(-c3cccc(Cl)c3)nc3ccc(Br)cn23)c(C)c1 | 2.8 | -1.1 | . | -6.9 | -0.1 | 5.9 | .
COC(=O)c1sccc1NC(=O)c1ccc2c(c1)OCO2 | 0.2 | -0.7 | 0.0 | -3.1 | 2.9 | -3.1 | .
CCn1c2c(n(C(C)=O)c1=O)C[C@@H](c1ccccc1)[C@@H](C)[C@@H](C(=O)N1CCCC1)C2 | 0.7 | -1.4 | . | -7.4 | -0.3 | -0.9 | .
COC(=O)c1cc2c(c3c4ccccc4n(S(=O)(=O)c4ccc(C)cc4)c13)C(=O)N(CC(C)C)C2 | 0.0 | 0.0 | . | 0.4 | 3.9 | 2.1 | .
Cc1ccccc1/C=N/NC(=O)c1cccnc1 | -0.3 | 0.4 | 0.8 | 3.3 | -0.3 | 3.1 | .
C=CCN(CC#Cc1ccc(C(F)(F)F)cc1)Cc1ccc(OC)cc1OC | -0.7 | -1.4 | . | 5.6 | -2.9 | -0.9 | .
Cc1cc(C)c(C)c(S(=O)(=O)N2CCSCC2)c1C | 0.2 | -0.4 | 0.1 | 18.6* | -0.5 | -0.5 | 14.1
Cc1ccc2nc(/C(C#N)=C/c3ccc(O)c(O)c3)[nH]c2c1 | 0.4 | -0.9 | 2.1 | 9.3 | -1.6 | 0.9 | .
Cc1ccc2c(c1C)NC(=O)CC(c1ccccc1O)=N2 | 0.6 | -0.4 | -2.3 | 204.2* | 1.3 | 0.3 | 140.2* | RORg DNA counter=>40
Cc1cccc(NC(=O)c2cc(NC(=O)c3ccccc3)ccc2N2CCCCC2)c1 | -0.7 | -1.6 | 1.9 | 33.7* | -0.7 | 2.6 | 1.4
CC(C)(C)c1nc(SCC(=O)Nc2ccc(N3CCOCC3)cc2)c2ccccc2n1 | -1.6 | -0.8 | -1.8 | 53.4* | -0.2 | -1.1 | 17.0*
Cc1ccc(S(=O)(=O)N2CCCC2C(c2ccccc2O)c2cn(C)c3ccccc23)cc1 (stereo not drawn) | -0.8 | -1.5 | . | 0.5 | -0.7 | -3.6 | .
CN1CCN(c2ccccc2NC(=O)c2cc3ccccc3o2)CC1 | -1.2 | 0.4 | -0.8 | 4.8 | 3.9 | -1.0 | .
O=C(Nc1nc(=O)c2ccccc2s1)c1ccc(F)cc1 | 0.4 | 0.6 | 0.2 | 78.7* | 2.2 | 2.7 | 69.7* | RORg DNA counter=>40
COc1ccc(-c2cc(C(F)F)n3ncc(C(=O)NCC4CCCO4)c3n2)cc1 (stereo not drawn) | -0.4 | -0.9 | 0.3 | 35.7* | -1.3 | 0.9 | 14.8
Cc1ccc2[nH]c(=O)c(CN(C(=O)c3cccs3)c3ccccc3)cc2c1 | -0.2 | -1.3 | 1.0 | 51.6* | -3.1 | 2.5 | 95.5* | RORg DNA counter=>40
COc1cc2[nH]c(=S)nc(NCCc3ccc(C)cc3)c2cc1OC | 0.2 | -2.1 | -1.4 | 75.5* | -1.1 | -1.4 | 52.3* | RORg DNA counter=3.99*
SMILES | DAX1 inh-1 | ssDAF-12 act | DAX1 inh-2 | NR1D1 modulator | hcDAF12 agonist | hgDAF-12 ag | Rev-erbA confirm | others
CC(=O)c1ccc(N2CCN(c3ccc4cc(S(=O)(=O)N5CCC(C)CC5)ccc4n3)CC2)cc1 | -0.5 | -0.9 | -0.1 | 35.1* | -0.4 | -1.0 | 44.7* | RORg DNA counter=>40
N#CC(C#N)=C1C=C2C=C(N3CCCCCC3)CCC2CC1 (stereo not drawn) | -0.4 | -1.5 | -1.4 | 272.8* | -3.1 | -0.1 | 167.3* | RORg DNA counter=>40
CCC(C)(C)NC(=O)CN(Cc1ccc2c(c1)OCO2)C(=O)CCC(=O)Nc1ccccn1 | -0.9 | -1.5 | -0.2 | 27.2* | -1.4 | -0.2 | 5.3
COCCn1c(=NC(=O)c2ccc(S(=O)(=O)N3CCc4ccccc4C3)cc2)sc2cc(OC)ccc21 | 0.7 | -0.7 | -1.4 | 53.9* | -0.6 | -3.0 | 18.9*
CC(=O)c1ccc(N2CCN(S(=O)(=O)c3cc(-c4cc(C)no4)ccc3C(C)C)CC2)cc1 | -5.3 | -1.6 | -2.1 | 25.8* | -3.8 | -2.6 | 21.6*
COc1cccc(/C=C/C(=O)Oc2ccc(C(=O)c3ccc(F)cc3)cc2)c1 | -0.4 | -1.6 | 1.6 | 0.8 | 0.4 | -2.2 | .
COc1ccc(-n2c(C)cc(C(=O)COC(=O)c3cc(NC(=O)c4cccs4)c(OC)c(OC)c3)c2C)cc1 | -0.3 | -1.0 | 0.4 | 31.9* | -1.5 | 0.4 | 0.5
Cc1cccnc1NC(=O)c1cc2ccccc2oc1=O | 1.9 | 0.3 | 1.9 | 43.2* | 3.8 | 9.1 | 6.8
COc1ccccc1CNC1CCC12CCC(c1ccccc1)CC2 (stereo not drawn) | . | -1.3 | . | 3.1 | -0.6 | -1.4 | .
CC(=O)Nc1ccc(-c2cc(-c3ccc(NC(C)=O)cc3)nc(-c3ccc(NC(C)=O)cc3)n2)cc1 | 0.1 | -0.5 | -1.2 | 52.0* | 0.9 | 0.9 | 35.3*
